# Test results: ChEMBL document CHEMBL4513135, “CO-ADD screening of IQOG CSIS (Spain) compounds”
# Potency and affinity values are given separately.
# Test system: Candida albicans
# Conditions: 32 ug/mL
# Note: assay method not described here.
row,Compound,Inhibition [%]
1,O=C(COc1ccc2ccccc2c1)N/N=C/c1c[nH]c2ccccc12,0.9
2,N#CC1(Br)C(=NBr)Oc2ccc3ccccc3c2C1c1ccccc1[N+](=O)[O-] (stereo not given),4.94
3,C#CCNc1nc(N)c(C#N)c(-c2ccccc2)c1C#N,2.85
4,Cl.ClCCCC1CCNCC1,0.27
5,CCOC(=O)C1=C(C)Nc2nc3c(c(N)c2C1c1ccc([N+](=O)[O-])cc1)CCCC3.Cl (stereo not given),1.72
6,CCOC(=O)CCc1c[nH]c2ccccc12,5.29
7,O=C(NCc1ccccc1)c1cc2ccccc2[nH]1,-0.44
8,COC(=O)C(=Cc1ccc([N+](=O)[O-])cc1)NC(=O)c1ccccc1,0.51
9,CNC(=O)c1c(Cl)c2cc(OCc3ccccc3)ccc2n1C,4.9
10,C/C(Cc1ccccc1)=N\NC(=O)c1c[nH]c2ccccc12,5.16
11,C#CCN(C)Cc1cc2cc(OCc3ccc(OC)c4ncccc34)ccc2n1C,6.72
12,Cn1c(C(=O)NCc2ccccc2)cc2cc(OCCCC3CCN(Cc4ccccc4)CC3)ccc21,1.62
13,N#CC1=C(N)Oc2c(ccc3ccccc23)C1c1cccc([N+](=O)[O-])c1 (stereo not given),2.35
14,CC1CN(C)c2c(C#N)c(-c3ccccc3)c(C#N)c(=N)n21 (stereo not given),1.63
15,C#CCN(C)c1nc(N(C)CC#C)c(C#N)cc1C#N,2.14
16,N#Cc1c(N)nc(N2CCOCC2)c(C#N)c1-c1ccccc1,1.23
17,Cc1ccc2nc(Cl)c(/C=N/C(C)(C)C)cc2c1,7.21
18,O=C1OC(c2ccc([N+](=O)[O-])cc2)=NC1=Cc1ccccc1,1.83
19,NNC(=O)Cc1c[nH]c2ccccc12,3.51
20,O=C(N[C@H]1CC[C@@H](Br)[C@@H](Br)C1)C(F)(F)F,9.4

row,Compound,Inhibition [%]
1,COc1ccccc1C1c2ccc3ccccc3c2Oc2nc3c(c(N)c21)CCCC3 (stereo not given),0.31
2,CCOC(=O)c1cc2ccccc2[nH]1,2.42
3,COc1nc2ccccc2cc1C=O,6.13
4,C#CCNc1nc(NCCCC2CCN(Cc3ccccc3)CC2)c(C#N)cc1C#N.Cl,1.71
5,CCOc1nc(N)c(C#N)c(-c2ccccc2)c1C#N,1.61
6,Cl.NNN1CCc2ccccc21,2.29
7,CN(C)c1nc(Cl)c(C#N)c(-c2ccccc2)c1C#N,3.09
8,Cl.ClCCCCN1CCCCC1,-0.33
9,C#CCNc1nc(OC)c(C#N)c(-c2ccccc2)c1C#N,1.22
10,CCOC(=O)C1=C(C)Nc2nc3c(c(N)c2C1c1cccc(OC)c1)CCCC3 (stereo not given),5.35
11,COC(=O)C(=Cc1ccc(OC)cc1)NC(=O)c1ccccc1,6.47
12,C#CCN(C)c1nc(Cl)c(C#N)c(-c2ccccc2)c1C#N,11.2
13,O=C(Cc1c[nH]c2ccccc12)NN=Cc1ccccc1,-0.87
14,COc1nc2nc3c(c(N)c2cc1C#N)CCCC3,2.72
15,COc1ccc(C2C(C#N)=C(N)Oc3ccc4ccccc4c32)cc1 (stereo not given),1.62
16,O=C1OC(c2ccccc2)=NC12CC2c1ccc([N+](=O)[O-])cc1 (stereo not given),1.56
17,COc1ccc(C2c3ccc4ccccc4c3OC(=NBr)C2(Br)C#N)cc1OC (stereo not given),5.08
18,COc1ccc(C2c3c(nc4c(c3N)CCCC4)Oc3ccc4ccccc4c32)cc1 (stereo not given),0.67
19,N#Cc1cc2c(N)n[nH]c2nc1N,0.04
20,Cl.NC1(C(=O)O)CC1c1ccccc1 (stereo not given),1.66
